Experimental data from PubChem BioAssay AID720605 (Broad Institute, 2013).
Results with a measured potency or affinity are listed apart. Calls of active or inactive are those of the source.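 How the source made its calls: active means cell viability signal falls with a fitted half-maximal concentration within twice the top dose at all three treatment times; inconclusive means treatment times give differing calls; inactive means every treatment time called inactive.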

Assay: U-251 glioblastoma cell viability loss, dose response, HRAS target identification, Alamar Blue fluorescence, 8/24/48 h, dry powder (AID 720605)

Structure (SMILES) | outcome
CCC(=O)N(c1ccc(OC)c(Cl)c1)C(C(=O)NCCc1ccccc1)c1cccs1 (configuration not stated) | inactive
Cc1onc(C(=O)N2CCN(C(c3ccncc3)c3ccncc3)CC2)c1[N+](=O)[O-] | inactive
